Read-outs that look alike come from different tables or passages of the source.
How the values were obtained:
[1] = test system: JAK1(JH2domain-pseudokinase); conditions: concentration: 1 μM,replicates: in singlicate; n = 1
[2] = test system: JAK2(JH1domain-catalytic); conditions: concentration: 1 μM,replicates: in singlicate; n = 1
[3] = test system: JAK3(JH1domain-catalytic); conditions: concentration: 1 μM,replicates: in singlicate; n = 1
JNK1 = test system: T1, JNK1; conditions: concentration: 1 μM,replicates: in singlicate; n = 1
T1 construct: gene MAPK8

JNK2 = test system: T2, JNK2; conditions: concentration: 1 μM,replicates: in singlicate; n = 1
T2 construct: gene MAPK9

JNK3 = test system: T3, JNK3; conditions: concentration: 1 μM,replicates: in singlicate; n = 1
T3 construct: gene MAPK10

KIT-autoinhibited = conditions: concentration: 1 μM,replicates: in singlicate; n = 1
KIT = conditions: concentration: 1 μM,replicates: in singlicate; n = 1
LATS1 = conditions: concentration: 1 μM,replicates: in singlicate; n = 1
LATS2 = conditions: concentration: 1 μM,replicates: in singlicate; n = 1
LCK = conditions: concentration: 1 μM,replicates: in singlicate; n = 1
LIMK1 = conditions: concentration: 1 μM,replicates: in singlicate; n = 1
LIMK2 = conditions: concentration: 1 μM,replicates: in singlicate; n = 1
LKB1 = test system: T4, LKB1; conditions: concentration: 1 μM,replicates: in singlicate; n = 1
T4 construct: gene STK11

LOK = test system: T5, LOK; conditions: concentration: 1 μM,replicates: in singlicate; n = 1
T5 construct: gene STK10

LRRK2 = conditions: concentration: 1 μM,replicates: in singlicate; n = 1
LTK = conditions: n = 1
LYN = conditions: concentration: 1 μM,replicates: in singlicate; n = 1
LZK = test system: T6, LZK; conditions: concentration: 1 μM,replicates: in singlicate; n = 1
T6 construct: gene MAP3K13

MAK = conditions: concentration: 1 μM,replicates: in singlicate; n = 1
[4] = concentration: 1 μM,replicates: in singlicate
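Further: KINOMEscan kinase panel screen.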

CC(C)S(=O)(=O)N1CCN(Cc2ccc3c(c2)nc(NC(=O)c2ccsc2)n3C[C@H](O)c2ccccc2)CC1 [GW635815]
%Inh [1]: 0% | %Inh [2]: 77% | %Inh [3]: 54% | %Inh (JNK1): 19% | %Inh (JNK2): 10% | %Inh (JNK3): 15% | %Inh (KIT-autoinhibited): 20% | %Inh (KIT): 87% | %Inh (LATS1): 0% | %Inh (LATS2): 0% | %Inh (LCK): 39% | %Inh (LIMK1): 0% | %Inh (LIMK2): 0% | %Inh (LKB1): 0% | %Inh (LOK): 0% | %Inh (LRRK2): 66% | %Inh (LTK; [4]): 25% | %Inh (LYN): 0% | %Inh (LZK): 69% | %Inh (MAK): 18%

CN1CCN(CCCNc2nccc(-c3c(-c4ccc(F)cc4)nn4cc(C(N)=O)ccc34)n2)CC1 [GW622475]
%Inh [1]: 0% | %Inh [2]: 0% | %Inh [3]: 0% | %Inh (JNK1): 92.1% | %Inh (JNK2): 99.6% | %Inh (JNK3): 99.6% | %Inh (KIT-autoinhibited): 2% | %Inh (KIT): 66% | %Inh (LATS1): 0% | %Inh (LATS2): 7% | %Inh (LCK): 51% | %Inh (LIMK1): 0% | %Inh (LIMK2): 9% | %Inh (LKB1): 0% | %Inh (LOK): 0% | %Inh (LRRK2): 2% | %Inh (LTK; [4]): 39% | %Inh (LYN): 0% | %Inh (LZK): 0% | %Inh (MAK): 50%

CC(=O)c1c(-c2ccncc2)[nH]c(-c2ccncc2)c1C [GW493036]
%Inh [1]: 0% | %Inh [2]: 20% | %Inh [3]: 0% | %Inh (JNK1): 25% | %Inh (JNK2): 8% | %Inh (JNK3): 11% | %Inh (KIT-autoinhibited): 0% | %Inh (KIT): 0% | %Inh (LATS1): 7% | %Inh (LATS2): 4% | %Inh (LCK): 0% | %Inh (LIMK1): 0% | %Inh (LIMK2): 1% | %Inh (LKB1): 0% | %Inh (LOK): 0% | %Inh (LRRK2): 26% | %Inh (LTK; [4]): 0% | %Inh (LYN): 0% | %Inh (LZK): 42% | %Inh (MAK): 34%

COc1cccc(C2=C(Nc3cccc(Cl)c3)C(=O)NC2=O)c1 [SB-341556]
%Inh [1]: 0% | %Inh [2]: 45% | %Inh [3]: 92.9% | %Inh (JNK1): 25% | %Inh (JNK2): 44% | %Inh (JNK3): 32% | %Inh (KIT-autoinhibited): 0% | %Inh (KIT): 14% | %Inh (LATS1): 0% | %Inh (LATS2): 0% | %Inh (LCK): 15% | %Inh (LIMK1): 67% | %Inh (LIMK2): 0% | %Inh (LKB1): 0% | %Inh (LOK): 9% | %Inh (LRRK2): 83% | %Inh (LTK; [4]): 86% | %Inh (LYN): 0% | %Inh (LZK): 0% | %Inh (MAK): 0%

Cc1ccc2c(-c3ccnc(Nc4ccc(C(F)(F)F)cc4)n3)cnn2n1 [GW819776]
%Inh [1]: 57% | %Inh [2]: 29% | %Inh [3]: 0% | %Inh (JNK1): 91.5% | %Inh (JNK2): 53% | %Inh (JNK3): 78% | %Inh (KIT-autoinhibited): 34% | %Inh (KIT): 78% | %Inh (LATS1): 0% | %Inh (LATS2): 0% | %Inh (LCK): 10% | %Inh (LIMK1): 2% | %Inh (LIMK2): 0% | %Inh (LKB1): 24% | %Inh (LOK): 16% | %Inh (LRRK2): 0% | %Inh (LTK; [4]): 28% | %Inh (LYN): 1% | %Inh (LZK): 0% | %Inh (MAK): 20%

Cn1ccc2ncnc(Oc3ccc(NC(=O)Nc4cc(C(C)(C)C)on4)c(Cl)c3)c21
%Inh [1]: 0% | %Inh [2]: 8% | %Inh [3]: 6% | %Inh (JNK1): 12% | %Inh (JNK2): 48% | %Inh (JNK3): 7% | %Inh (KIT-autoinhibited): 30% | %Inh (KIT): 100% | %Inh (LATS1): 20% | %Inh (LATS2): 25% | %Inh (LCK): 98.2% | %Inh (LIMK1): 13% | %Inh (LIMK2): 17% | %Inh (LKB1): 0% | %Inh (LOK): 99.9% | %Inh (LRRK2): 3% | %Inh (LTK; [4]): 39% | %Inh (LYN): 95.4% | %Inh (LZK): 0% | %Inh (MAK): 0%

Cc1ccc(CC(=O)N2CCc3cc(-c4cn(C)c5ncnc(N)c45)ccc32)cc1 [GSK2634758]
%Inh [1]: 0% | %Inh [2]: 0% | %Inh [3]: 0% | %Inh (JNK1): 13% | %Inh (JNK2): 12% | %Inh (JNK3): 0% | %Inh (KIT-autoinhibited): 0% | %Inh (KIT): 98.6% | %Inh (LATS1): 0% | %Inh (LATS2): 9% | %Inh (LCK): 38% | %Inh (LIMK1): 0% | %Inh (LIMK2): 0% | %Inh (LKB1): 19% | %Inh (LOK): 87% | %Inh (LRRK2): 0% | %Inh (LTK; [4]): 24% | %Inh (LYN): 23% | %Inh (LZK): 24% | %Inh (MAK): 4%

Cn1ccc2ncnc(Oc3ccc(NC(=O)Nc4cncc(C(F)(F)F)c4)c(Cl)c3)c21
%Inh [1]: 0% | %Inh [2]: 0% | %Inh [3]: 0% | %Inh (JNK1): 0% | %Inh (JNK2): 0% | %Inh (JNK3): 0% | %Inh (KIT-autoinhibited): 17% | %Inh (KIT): 99.9% | %Inh (LATS1): 0% | %Inh (LATS2): 0% | %Inh (LCK): 50% | %Inh (LIMK1): 0% | %Inh (LIMK2): 0% | %Inh (LKB1): 0% | %Inh (LOK): 99.2% | %Inh (LRRK2): 0% | %Inh (LTK; [4]): 16% | %Inh (LYN): 32% | %Inh (LZK): 0% | %Inh (MAK): 0%

CS(=O)(=O)Nc1ccc(-c2ccnc3[nH]ccc23)cc1 [GSK993273]
%Inh [1]: 9% | %Inh [2]: 97.7% | %Inh [3]: 97.1% | %Inh (JNK1): 49% | %Inh (JNK2): 27% | %Inh (JNK3): 28% | %Inh (KIT-autoinhibited): 0% | %Inh (KIT): 59% | %Inh (LATS1): 42% | %Inh (LATS2): 82% | %Inh (LCK): 25% | %Inh (LIMK1): 0% | %Inh (LIMK2): 13% | %Inh (LKB1): 0% | %Inh (LOK): 0% | %Inh (LRRK2): 35% | %Inh (LTK; [4]): 0% | %Inh (LYN): 0% | %Inh (LZK): 8% | %Inh (MAK): 0%

COc1cccc(OC)c1C(=O)Nc1cccc(-c2nn3ccccc3c2-c2ccnc(Nc3cccc(F)c3)n2)c1 [GSK361065]
%Inh [1]: 4% | %Inh [2]: 3% | %Inh [3]: 0% | %Inh (JNK1): 44% | %Inh (JNK2): 0% | %Inh (JNK3): 0% | %Inh (KIT-autoinhibited): 11% | %Inh (KIT): 90.9% | %Inh (LATS1): 6% | %Inh (LATS2): 10% | %Inh (LCK): 24% | %Inh (LIMK1): 31% | %Inh (LIMK2): 15% | %Inh (LKB1): 6% | %Inh (LOK): 90% | %Inh (LRRK2): 0% | %Inh (LTK; 1 µM): 13% | %Inh (LYN): 8% | %Inh (LZK): 8% | %Inh (MAK): 14%

Source: PMC5540273 (PLoS ONE, 2017)
